Data on 95 compounds can be found in ChEMBL document CHEMBL3988442, “University of Dundee, Small-Polar-MMV Screening Library” (2021).

Hit rate of the full screen: of about 38,000 compounds, about 1,200 (3.2%) showed an effect of 50% or more. The median lay at about -58%. This excerpt belongs to a sample that is enriched for strong results.

In the assay the test system is Plasmodium falciparum. Briefly: Calibr Malaria Delayed Death Assay SOP. The format is functional, organism-based. Also noted: scale not given: in the data most compounds retested in dose-response had high values. As to conditions: concentration 4.99e-06 (unit not given; other assays of the set use mol/L).
As for `COc1ccccc1S(=O)(=O)Nc1cnc(O)cc1C`, the “Percent Effect” value is -22.04%.
The same measure for `CCOc1cccc(CNC(C)c2ccc(-n3ccnc3)cc2)c1O` (stereo not given): 74.87%; for `Cc1ccc(S(=O)(=O)N2CCN(C)c3ccncc32)cc1F`: 60.6%.
As for `Cc1ccc2cccc(S(=O)(=O)N(C)CC3CCN(C)CC3)c2n1`, the “Percent Effect” value was 56.89%.
Then `O=C(NCc1nnnn1-c1ccccc1)c1ccc(C2CCCO2)s1` (stereo not given), with -146%.
As to `CCc1nc(C)sc1CN1CC[C@@](O)(C2CC2)[C@H](C)C1`, the “Percent Effect” value was -41.51%.
Then `CN(C)c1ncc(CNC(=O)Nc2ccccc2F)n1C`, with -31.3%; and `COCCNC(=O)c1ccc2c(=O)n3c(nc2c1)CCCCCC3`, with -86.41%.
Then `Cc1nn(C)c2c(=O)n(CC(=O)NCCN3CCCCCC3)ccc12`, with 8.921%; and `Cc1cc(C(=O)N2CCC3(C2)CN(c2ccsc2)C(=O)CN3C)[nH]n1.O=C(O)C(F)(F)F` (stereo not given), with -16.33%.
Take `Cc1cc(C)cc(CN2CCC3(CC2)CC(Nc2ncccn2)CO3)c1.O=C(O)C(F)(F)F` (stereo not given): the “Percent Effect” value is listed as 60.22%.
The same measure for `CSc1ccc(-c2nc(CN3CCNCC3C)c(C)o2)cc1` (stereo not given): 34.18%; for `COc1ccc(C2(NC(=O)c3ccc(=O)n(C)n3)CCCC2)cc1`: -78.19%.
Then `CCOc1cc(C(=O)N2CCCC(c3noc(C(C)C)n3)C2)ccn1` (stereo not given), with -128.3%; and `c1cc(CNCC2CNc3ccnn3C2)cc(Cn2cccn2)c1` (stereo not given), with -27.88%; and `Cc1ccc(CNC(=O)C2=NOC3(CCCNC3)C2)cc1` (stereo not given), with -11.58%.
Turning to `CCN1CCN(S(=O)(=O)c2cc(Cl)c(Cl)cc2C)CC1`, the “Percent Effect” value was found to be 69.76%.
Consider `Cc1nc(C2CCCN2CCCn2c(=O)oc3ccccc32)no1` (stereo not given), for which the “Percent Effect” value is listed as -48.08%.
Then `CN(C)CCNCC1COCc2c(-c3ccnn3C)nnn2C1` (stereo not given), with -61.69%; and `COc1ccc(F)cc1C(C)NC(=O)Cn1ccc(=O)n(C)c1=O` (stereo not given), with -164.7%; and `COCCCN1CC2(CCCN(c3ncc(Cl)cc3F)C2)CCC1=O` (stereo not given), with -81.54%.
With `COC[C@@H]1CC[C@H]2[C@H](CCN2S(=O)(=O)c2cccc(F)c2)O1`, the “Percent Effect” value was -8.99%.
Then `NC(=O)N1CCCC(C(=O)NCc2ccccc2OC(F)(F)F)C1` (stereo not given), with -135.5%.
Then `CCN1C[C@@H]2[C@@H](OC)CCN(S(=O)(=O)c3cccnc3)[C@@H]2C1.O=C(O)C(F)(F)F.O=C(O)C(F)(F)F`, with -23.75%; and `Cc1cccnc1CN(C)c1ncnc2[nH]ccc12`, with -141.2%.
Then `CCOCC(O)CN1CCN(C(=O)c2ccc(OC)cc2)CC1` (stereo not given), with -30.2%; and `O=C([C@@H]1CCO[C@@H]2CCN(CC3CC3)C[C@H]21)N1CCCCO1`, with -73.92%; and `Cc1ccccc1C1(CN)CCCCC1`, with 91.14%.
As for `CC(C)Nc1ncnc2c1CCN(Cc1nccn1C)CC2.O=C(O)C(F)(F)F.O=C(O)C(F)(F)F`, the “Percent Effect” value is on record as -41.64%.
Then `O=C(O)C(F)(F)F.c1ccc(NC[C@@H]2CCC[C@@H]3CN(Cc4cc[nH]n4)C[C@@H]32)nc1`, with -36.14%; and `O=C(NCCc1cc(F)ccc1F)NC(CO)c1ccccc1` (stereo not given), with -122.1%; and `CC(C)C(NC(=O)NCCNc1ncccn1)c1cccs1` (stereo not given), with -40.63%.
Regarding `Cc1cc(NCC2CC(=O)Nc3ccccc32)nc(C)n1` (stereo not given), the “Percent Effect” value is -157%.
Then `CN(Cc1cccs1)Cc1nnsc1Cl`, with -133.9%; and `CCO[C@H]1CC[C@H]2[C@H]1OCCN2C(=O)CC1=CCCCC1`, with -84.2%; and `CN1CCN(C[C@@H]2OC[C@H]3CN(Cc4cccc(F)c4)CC[C@H]32)CC1.O=C(O)C(F)(F)F.O=C(O)C(F)(F)F.O=C(O)C(F)(F)F`, with 17.46%.
The same measure for `CC(C)C[C@H](NC(=O)Cn1ccc2c(Cl)cccc21)C(=O)O`: -50.44%; for `Cc1nc(NC(=O)c2nn(-c3ccc(F)cc3C)cc2O)n[nH]1`: -112%.
Turning to `Cc1c(Cl)cccc1S(=O)(=O)N1CCC2(CC1)OCCS2`, the “Percent Effect” value stood at -126%.
Then `CN(Cc1cc(Cl)cc2cccnc12)CC1CCN(CCO)CC1`, with 88.36%; and `O=C(NCCN1CCCCC1)c1nc2ccccc2c(=O)[nH]1`, with -48.08%.
Then `N#Cc1cccc(CN2CCn3cc(Cn4cccn4)nc3C2)c1.O=C(O)C(F)(F)F.O=C(O)C(F)(F)F`, with 78.59%; and `CNC(=O)Cc1noc(Cc2cccc(Cl)c2)n1`, with -69.96%.
The same measure for `Cc1cc(C)n(C2CN(CC(=O)NC3CCS(=O)(=O)C3)C2)n1` (stereo not given): -92.21%; for `CC[C@H]1CN2CC[C@H]1C[C@@H]2CNCc1ccc(N(C)C)cc1`: 62.75%.
With `COCCn1c2c(ccc1=O)CCN(C(=O)NC1CC1)CC2`, the “Percent Effect” value is on record as -102.5%.
Then `O=C(CNc1cc(-n2cnnn2)ccc1F)NCc1ccccc1`, with -22.04%; and `O=C1CCSCC(C(=O)N2CCC(O)CC2)N1` (stereo not given), with -111.3%; and `COc1ccc(N2CCN(C(=O)CCc3n[nH]c(C)n3)CC2=O)cc1`, with -47.6%.
Turning to `O=C(NCCc1nnc2n1CCC2)NC1(c2cccc(F)c2)CC1`, the “Percent Effect” value is given as -62.64%.
Then `CCn1c(=O)nc(N)c2c(-c3ccc(OC)cc3)csc21`, with -67.94%; and `O=C(NCc1ccon1)N1CCC(n2ccc(C(F)(F)F)n2)CC1`, with -25.88%; and `CNCc1nc(-c2ccc3c(c2)OCO3)c[nH]1.Cl.Cl`, with -83.48%.
The same measure for `CCCc1nc2c(c(C)c(C)n2Cc2cccnc2)c(N)c1CC`: 64.11%.
As to `c1cc(CNCC2CNc3ccnn3C2)cc(N2CCOCC2)n1` (stereo not given), the “Percent Effect” value came out at -156.8%.
For the compound `Fc1ccc(OCCCNC2=NCCN2)cc1.I`, the “Percent Effect” value is on record as 3.475%.
For `Cc1sc2nc(C(F)(F)F)nc(N3CCC(NS(C)(=O)=O)CC3)c2c1C`, the “Percent Effect” value is 27.92%.
For the compound `COc1cccc(S(=O)(=O)N2C[C@@H](N(C)C)[C@H](C(C)C)C2)c1`, the “Percent Effect” value is 72.07%.
Then `Cc1cc(CN2CCC(c3nccn3C(C)C)CC2)ccc1F`, with 18.24%; and `O=C1CC(c2cccnc2)c2c(sc3c2CCCC3)N1` (stereo not given), with 28.11%; and `COCCN1C[C@H]2[C@@H](C1)N(Cc1cnn(C)c1)CC[C@H]2OC.O=C(O)C(F)(F)F.O=C(O)C(F)(F)F`, with -59.33%.
Turning to `Fc1cnc(N2CC[C@@H](N3CCOCC3)[C@@H]2Cc2ccccc2)nc1`, the “Percent Effect” value is recorded as -55.08%.
Then `COc1ccc(CN(C)CCS(=O)(=O)c2ccc(Cl)cc2)cc1OC`, with -60.68%; and `c1ccc2c3c([nH]c2c1)CN(Cc1cc2n(n1)CCNC2)CC3`, with 44.64%.
The same measure for `Cc1nn(C)c(N2CCOCC2)c1CNCc1cccnc1`: -102.1%.
Turning to `O=C(O)C(F)(F)F.O=C(O)C(F)(F)F.c1ccc(CCN2CCn3cc(Cn4cccn4)nc3C2)cc1`, the “Percent Effect” value is 7.27%.
In the case of `O=c1c2ccccc2nc2n1C(CSc1ccc(Cl)cc1Cl)CN2` (stereo not given), the “Percent Effect” value is on record as -150.5%.
Regarding `COc1coc(C(=O)Nc2nc(-c3ccncc3)cs2)cc1=O`, the “Percent Effect” value was -115.6%.
Consider `O=C(O)C(F)(F)F.O=C(c1cccc(F)c1)N1CCC2(CC1)CN(c1ccccn1)CCO2`, for which the “Percent Effect” value is reported as -103.6%.
The same measure for `COc1ccc(Br)cc1CC(=O)N1CCCC1`: -142.1%; for `C[C@@H]1CN(C2(C(=O)N3CCSCC3)Cc3ccccc3C2)C[C@H](C)O1`: -246.9%; for `CCN(CC)Cc1ccc(C(=O)NC2CCc3cc(F)ccc32)o1` (stereo not given): 13.89%.
The same measure for `CC(NC(=O)NCc1cscn1)c1ccc(N2CCOCC2)cc1` (stereo not given): -60.07%; for `CCn1cc(CN2CCN(Cc3cccc(OC)c3)C(=O)C2)cc1C#N`: 47.6%; for `Cc1ccc2c(c1)C1(CCNCC1)CC2NC1CC1.Cl.Cl` (stereo not given): 73.32%.
As to `CN1CCCN(C(=O)c2ccnn2-c2ccc3ccccn23)CC1.O=C(O)C(F)(F)F`, the “Percent Effect” value came to 69.35%.
As for `CC(C)c1nc(CNC2CCCN(c3cccnn3)C2)no1` (stereo not given), the “Percent Effect” value came to -23.44%.
Then `O=S(=O)(NCCN1CCCCC1Cn1cncn1)c1ccccc1` (stereo not given), with -173.3%; and `CCSc1ccc(C(=O)NCCc2nnc(-c3ccco3)[nH]2)cn1`, with -77.1%.
Turning to `COCCN(Cc1cccnc1)S(=O)(=O)c1ccc(F)cc1C`, the “Percent Effect” value is -88.98%.
Consider `CN(Cc1ccco1)[C@@H]1CN(CC2CCOCC2)C[C@@H]2CCCO[C@@H]21.O=C(O)C(F)(F)F.O=C(O)C(F)(F)F`, for which the “Percent Effect” value is 11.5%.
As to `Cc1ccc(CN(CCN(C)C)C(=O)Cc2cn3ccccc3n2)o1`, the “Percent Effect” value was -71.99%.
As for `O=S(=O)(NCC1CCOC1)N1CCc2ccccc2C1` (stereo not given), the “Percent Effect” value was -79.01%.
Take `CCS(=O)(=O)N1CCC(Oc2ccc(C#N)cc2)CC1`: the “Percent Effect” value is given as -74.03%.
The same measure for `Cc1cccnc1[C@H](C)Nc1nc(-c2cccnc2)nc2c1CNC2`: 77.9%; for `CC(=O)N1CCN(C(=O)Nc2ccc(Cl)cc2)[C@H]2CS(=O)(=O)C[C@H]21`: -18.79%.
Then `CNC(=O)CCN(C)CC1(c2ccc(Br)cc2)CC1`, with 86.7%; and `COc1ccc2c(ccn2CCC(=O)Nc2ccc(C(N)=O)cc2)c1`, with -55.48%.
For the compound `CCn1ccc(-c2nnc(SCC(=O)NCC(C)C)n2CC)n1`, the “Percent Effect” value was -143.1%.
The same measure for `CC(=O)c1cc2c(=O)[nH]c(=O)n(C)c2nc1C`: -16.7%.
Then `Cc1nc2c(c(N3CCC(CN4CCCC4=O)CC3)n1)CCNCC2`, with -95.59%; and `O=C(CCN1CCCC1c1cccc(F)c1)N1CCc2sccc2C1` (stereo not given), with 40.53%; and `COc1cc(CNCC(O)c2ccc(C)cc2)cc2c1OCCO2.Cl` (stereo not given), with 46.91%.
Take `CC(NCC1(N(C)C)CCOCC1)c1ccc(Cl)cc1` (stereo not given): the “Percent Effect” value is reported as 72.75%.
Then `CCC(=O)N1CCC2(C=C(C(=O)N(C)C)c3ccccc32)CC1`, with -96.59%.
